In all, about 69,000 compounds went through this assay and about 8,600 (12%) showed an effect of 50% or more. For the sample, strong results were picked, then their nearest neighbours and some compounds at random.
Each compound was assayed on Plasmodium berghei (assay: Screen against P. berghei liver stage (PbLuc), transformed with Luciferase, at 10uM). Conditions: tested at 10 uM.
Type: functional, HepG2

Structure (SMILES) | INHIBITION [%]
Cc1cc(CN2CCN(c3nn4cc(C)nc4s3)CC2)on1 | 37
O=C(CN(CC1CCC1)CC(F)(F)F)N1CCOCC1 | 22.6
COc1ccccc1-c1ccc(C2CCCN(C(C)=O)C2)nc1 (stereo not drawn) | 19.4
NC(=O)c1cn[nH]c1C1CCCN1C(=O)c1ccccn1 (stereo not drawn) | 11.8
COc1c(CNC(c2ccccc2)c2ccc(F)cc2)c(C)nn1C (stereo not drawn) | 35.4
COCC(NC(=O)c1cc(C)n(C)n1)c1cccc(C(F)(F)F)c1 (stereo not drawn) | -0.532
Cc1cc(C)n(-c2ccc(CNCc3ccc(C)o3)cn2)n1 | 34.75
CC(C)Nc1cccc(CNC(=O)N2CCC(N3CC=CC3)C2)c1 (stereo not drawn) | 19.4
Cc1cc2n(n1)CC(CNCc1ccc(Oc3ccccc3)nc1)CN2 (stereo not drawn) | 21.55
CC(C)C(=O)N1CCc2c(CN(C)Cc3ccco3)cncc2C1 | -11.2
CC1CCCN(Cc2ccc(C(N)=O)cc2)C1 (stereo not drawn) | 50.5
CC(C)Nc1nc2c(s1)C(=O)CN(C)C2 | 35.2
CC(C)n1ccnc1CN1CCCN(C(=O)c2cnc[nH]2)CC1 | 46.3
CCN1CCn2c(C)cnc2C12CCN(C(=O)CC(C)C)CC2 | -0.182
CCN1CCO[C@]2(CCC[C@H]2COCc2csc(C)n2)C1 | 52.9
COc1ncccc1C(=O)N1C[C@@H]2COC[C@]2(CN(C)C)C1 | -35.2
O=C(O)C1(Cc2cccc(-c3cccs3)c2)CCCNC1 (stereo not drawn) | 29.05
COCCC(=O)N1CCOCC(Cc2ccc3c(ccn3C)c2)C1 (stereo not drawn) | 17.475
Cc1cnc(CNC(=O)[C@@]23CCO[C@@H]2CCN(C2CCCC2)C3)cn1 | 18.6
CCN1CCC2(CC1)CC(NC(=O)c1csnn1)c1ccccc1O2 (stereo not drawn) | 41.2
COCCNS(=O)(=O)c1cccc(CSC)c1 | 20.2
COc1cccc(N2CCN(CC(O)c3cc(C)ccc3C)CC2)c1 (stereo not drawn) | 67.9

Structure (SMILES) | INHIBITION [%]
Cc1cc(C)nc(CCNc2nccc(CCC(F)(F)F)n2)n1 | 38.2
CCn1ncc(CN2CCCC(n3c(=O)oc4ccccc43)C2)c1C (stereo not drawn) | 4.7
CN(C)C(=O)CN1CC[C@]2(CN(CC3CC3)C[C@H]2c2ccccc2)C1=O | 26.5
CCN(CCSc1ccccc1)C(=O)c1cn(C2CCC(N)CC2)nn1 (stereo not drawn) | -56.6
COC(C)(C)CC(C)NCc1cn2ccccc2n1 (stereo not drawn) | 8.38
COc1cccc(Nc2nc(C3CCCNC3)c3sc(C)c(C)n23)c1 (stereo not drawn) | 11.65
CCN1CCN(C(C)CNC(=O)Nc2nnc(C)s2)CC1 (stereo not drawn) | 34.6
Cc1cnc(N2C[C@@H]3[C@@H](C2)OCC(=O)N3CC2CC2)nc1 | 31.9
Cc1cc(F)ccc1-n1cc(O)c(C(=O)NCC[S+](C)[O-])n1 (stereo not drawn) | 36.2
CS(=O)(=O)c1cc(Cl)cnc1C1CCN(C(=O)C2CC2)CC1 | 15.49
Cc1ncsc1C(=O)N1CC[C@@H]2[C@@H](CC1)OCCN2c1cccnc1 | 65.1
Cc1nn(C)c(Cl)c1CNCc1cccnc1N1CCOCC1 | 41.8
COc1ccccc1OC1(C(=O)O)CCN(c2ncccc2F)CC1 | 30.8
CCOc1cc(CNC(C)c2ccc(F)cc2)ccn1 (stereo not drawn) | 21.5
Cc1cc(C)n(CCCN(CCN2CCOCC2)Cc2ccco2)n1 | 7.6
O=C(Cc1cccnc1)N1CCC(c2nnc(-c3ccccn3)o2)CC1 | 1.5235
Cc1cc(-c2ccc(C(=O)O)cc2)nc(C2CCN(C(C)C)CC2)n1 | 2.71
CCCNc1ncc(CN2CCC3(CCNC(=O)CC3)CC2)cn1 | -41.8
CN(CC1CCCO1)c1nc(-c2cccnc2)nc2c1CCNCC2 (stereo not drawn) | 7.43
CCC1COCCN1C(=O)NCc1nccn1CC(C)C (stereo not drawn) | 8.59
CC(=O)N(Cc1ncc(C)o1)C1CCN(CCOc2ccccc2)C1 (stereo not drawn) | 8.31
Cc1noc(CN2CCN(C(=O)c3ccccn3)CC2)n1 | 37.3

Structure (SMILES) | INHIBITION [%]
Cc1ccc(C2COCCN2C(=O)c2ccc(N(C)C)cc2)o1 (stereo not drawn) | -0.79
Cc1noc(CN(C)c2ccccc2)n1 | 29.8
Cc1ccccc1SC1CCN(C(=O)C2CNC(=O)N2)CC1 (stereo not drawn) | 12.8
COc1ncccc1CN1C[C@H]2CCN(c3ncccn3)C[C@H]2C1 | 56.4
Cc1c(CCC(=O)N2CCCC2c2ccnc(N(C)C)c2)cnn1C (stereo not drawn) | 23
Cc1nc(CN(C)Cc2nc(-c3ccccc3)no2)co1 | 14.3
CCCc1nc(N(C)Cc2ccco2)c2c(n1)c(C)nn2CC | -6.42
CS(=O)(=O)c1ccc(Cl)c(C(=O)NCCC2=CCCCC2)c1 | -19.2
Cc1nccn1CCC1CCN(C(C)C)CC1 | 38.8
COCCN1CCCCC12CC(=O)N(c1cccc(C#N)c1)C2 (stereo not drawn) | 61.1
Cn1cc(CN2CCn3c(CNC(=O)c4cccn4C)cnc3C2)cn1 | 2.01
CC(=O)NCc1cc2n(n1)CCN(Cc1cccc(Cl)c1F)C2 | 10.7
O=C(NCc1ccc(F)cc1)NCC(O)(c1ccco1)C1CC1 (stereo not drawn) | 66.9
Cc1cc(-c2cnc(C(C)C)nc2CN(C)C(=O)c2ccccn2)on1 | 30.4
CC(C)N(C)C(=O)c1ccc(CNc2ncc(C#N)cc2Cl)cc1 | 44.5
Cc1cc(N2CCN(Cc3ccc(-c4cc[nH]n4)o3)CC2)cc(C)n1 | 52.4
Cc1cc(C)nc(C2(C)CCCN2CCO)n1 (stereo not drawn) | -4.6
Cc1ccc(C(=O)NCc2ccnc(N(C)C)c2)c(C)c1 | -29.1
O=C(c1cc2ccccc2c(=O)[nH]1)N1CCN(CCO)CC1 | 2.32
COc1cccc(Nc2nc(-c3ccncc3)nc3c2CNCC3)c1 | 51.7
CCc1cc(=O)n(CC(=O)N2CCC(C)CC2)c(-c2cccc(F)c2)n1 | 17.6
CC(C)=CCN1CCN(CCCOc2ccccc2)[C@H]2CS(=O)(=O)C[C@H]21 | -25.7

Structure (SMILES) | INHIBITION [%]
CCN(C(=O)Nc1cccnc1OC)C1CC1 | 53.5
Cc1nnsc1C(=O)NCc1cccnc1N1CCCC(O)C1 (stereo not drawn) | 66.3
CN(C)C(=O)CN1CCC2(CCN(S(C)(=O)=O)CC2)C1=O | 18.6
O=C(Cn1nc2c(cc1=O)CCCC2)N[C@@H](C(=O)O)c1ccccc1 | -19
Cc1ccc(S(=O)(=O)c2ncccc2CN2CCN(C)CC2)cc1 | 68.4
CSCCC(C)(O)CNC(=O)c1ccsc1 (stereo not drawn) | 8.61
CCc1nnc2ccc(N3CCN(S(=O)(=O)c4ccc(C)s4)CC3)nn12 | 10.1
Cn1cc(CN2CCn3cc(CNC(=O)C4CCC4)nc3C2)cn1 | 14.4
Cc1cc(=O)n2ncnc2n1CC(O)c1ccc(F)cc1F (stereo not drawn) | 57.6
N#Cc1ccc(C(=O)NS(=O)(=O)c2ccc(C#N)c(Cl)c2)cc1 | 57.2
Cc1nonc1CN(C)c1nc(-c2ccco2)nc2c1CCN(C)CC2 | 75.4
Cc1ccc(C(=O)N2CCC[C@@H]2Cn2nnc3c(O)nc(C)nc32)cc1 | 23.4
CC(C)COCC1CN(C(=O)c2cscn2)Cc2ncn(C)c21 (stereo not drawn) | 34.9
CCOCC(O)CN1CCN(C(=O)c2cc(C)ccc2OC)CC1 (stereo not drawn) | -35.7
Cc1ncsc1CN1C[C@H](C(=O)NC2CCCC2)[C@@H]2CCO[C@@H]2C1 | 52
CCc1nnc(CNC(=O)CCN2CCN(c3cccc(C)c3)CC2)s1 | 52.1
CCN(c1ccc(C(=O)N2CCC(C)CC2)cc1)S(=O)(=O)CC | 22.9
Cc1cnn(CCNCC(O)COc2cc(Cl)ccc2Cl)c1 (stereo not drawn) | 50.3
CC(C)C(=O)N1CCCC2(C1)CN(c1nncs1)CCO2 (stereo not drawn) | 30.3
CC1=Nc2c(c(O)nn2C(C)C)C(c2cccnc2)S1 (stereo not drawn) | -3.19
CC1CCCN(CCCNC(=O)c2cn(C)nc2-c2cccnc2)C1 (stereo not drawn) | 13.2
O=C(NC1CC1)N1CCC2(CC1)CC(N1CCOCC1)c1ccccc12 (stereo not drawn) | 43

Structure (SMILES) | INHIBITION [%]
Cc1nn(C)cc1S(=O)(=O)N[C@@H]1CCC[C@@H](n2ccnc2)[C@@H]1O | 7.19
Cc1cc(C(=O)N2CCCC(n3ccnc3C)C2)c(C)s1 (stereo not drawn) | 18.2
Cc1nn(C)c(C)c1C(=O)N1CCOCC1CC(=O)c1ccco1 (stereo not drawn) | 17.4
COCC1CCN(CCCc2cn[nH]c2)CC1 | 30.8
O=C(O)CN1CCC(F)(F)C2(CCN(c3ccccn3)C2)C1 (stereo not drawn) | -4.02
Cc1cc(O)nc(C2CN(CCO)CCO2)n1 (stereo not drawn) | 50.8
CC(C)(C)NC(=O)c1cnc2n1CCCC2 | -107
CCCNC(=O)COc1cc(C)c2c(C)nn(-c3ccccc3)c2n1 | 31.3
CN(C)CCNC(=O)c1ccc(OC2CCN(CC3CC3)CC2)c(Cl)c1 | -73.6
O=C(Cn1nc2c(cc1=O)CCCC2)NC(C(=O)O)c1ccccc1 (stereo not drawn) | 69.8
Cc1cc(C)c2c(OCC(=O)NC(C)C)nn(C)c2n1 | 37.1
CNC(=O)C1(N2CCC[C@H]2C(=O)NC2CCOCC2)CCOCC1 | 15.4
CCS(=O)(=O)N1Cc2ccccc2CC1C(=O)OCc1cc(C)no1 (stereo not drawn) | 60.2
CNC(=O)c1cc2c(nc1N(C)C)CCN(S(=O)(=O)N(C)C)CC2 | 44.8
COc1cc(CNC(=O)c2cc(Cl)ccc2F)ccn1 | 11.4
Cc1cccc(N2CCN(C(=O)CCc3ccsc3)C(C)C2)n1 (stereo not drawn) | -16.8
COCC(=O)N1CCC2(CC1)CC(N1CCN(C)CC1)CO2 (stereo not drawn) | 39.3
Cc1cccc(C(=O)N2C[C@@H]3CC[C@H]2CN(S(=O)(=O)N(C)C)C3)n1 | 18.2
O=C(CCNC(=O)C1CCCC1)NCc1ccccc1Cn1ccnc1 | 7.27
c1ccc(CN2CCCC(c3nccnc3-n3ccnc3)C2)cc1 (stereo not drawn) | 33.5
